HT1080 IDH1KD tx = qHTS for induction of synthetic lethality in tumor cells producing 2HG: qHTS for the HT-1080-IDH1KD cell line | Potency, µM (doses to about 46.1 µM), for inactives: at the top dose activity, negative = toxicity, actives largely listed as cytotoxic | HT-1080 IDH1 knockdown viability, ATP luminescence, 48 h | hit rate 2% among 360,000 | AID 686971, 2013;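 also: potency is read from the fitted curve at half-maximal effect; 0% = DMSO wells and -100% = cell-free medium wells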
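Cytotoxicity counter-line: IDH1KD HT-1080, 48 h, CellTiter-Glo. Curves classed by r2, magnitude and activity.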
DT40 TDP1 CPT = qHTS for Inhibitors of human tyrosyl-DNA phosphodiesterase 1 (TDP1): qHTS in cells in presence of CPT; hit rate 12% among 420,000; Potency, µM (top dose mostly 46.2 µM), for inactives: at the top dose activity change, negative = growth inhibition, hits mostly inhibitors; chicken DT40 Tdp1-/-;hTDP1 cells + 20 nM CPT, ATP luminescence, 48 h; also: potency is read from the fitted curve at half-maximal effect; nearly all actives have a fitted effect of over 55% in size
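Cell growth measured by CellTiter-Glo luminescence after a minimum 48 h, 37 C compound exposure with 20 nM CPT in Tdp1-knockout DT40 cells stably expressing hTDP1, seeded 400/well; qHTS titration format.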
IL-1B inflam inh = qHTS for Inhibitors of Inflammasome Signaling: IL-1-beta AlphaLISA Primary Screen | THP-1 LPS/ATP IL-1B secretion, AlphaLISA, 16 h; hits give low values | activity change, % at 57.5 µM | hit rate 4.7% among 360,000 | AID 743279, 2014; in the data active = activity change below about -50%; inconclusive = mostly about -30% to -49%
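THP-1 cells pretreated 1 hr with compounds (up to 57.5 uM final), then stimulated with LPS (250 ng/mL final) plus ATP (1.25 mM final); secreted IL-1B measured by AlphaLISA after 16 hr, decreased signal indicating inhibition.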
12-LOX inh = Primary qHTS assay for inhibitors of human arachidonate 12S-lipoxygenase (ALOX12): Round 2; Polyunsaturated fatty acid lipoxygenase ALOX12 (Homo sapiens), P18054; purified 12hLO, xylenol orange hydroperoxide absorbance; Potency, µM (titrated, usually from 108 µM), without a hit: at the highest dose activity change, negative = inhibition, hits mostly inhibitors; hit rate 1.1% among 580,000; also: potency is read from the fitted curve at half-maximal effect
Target sequence (P18054 whole entry, looked up): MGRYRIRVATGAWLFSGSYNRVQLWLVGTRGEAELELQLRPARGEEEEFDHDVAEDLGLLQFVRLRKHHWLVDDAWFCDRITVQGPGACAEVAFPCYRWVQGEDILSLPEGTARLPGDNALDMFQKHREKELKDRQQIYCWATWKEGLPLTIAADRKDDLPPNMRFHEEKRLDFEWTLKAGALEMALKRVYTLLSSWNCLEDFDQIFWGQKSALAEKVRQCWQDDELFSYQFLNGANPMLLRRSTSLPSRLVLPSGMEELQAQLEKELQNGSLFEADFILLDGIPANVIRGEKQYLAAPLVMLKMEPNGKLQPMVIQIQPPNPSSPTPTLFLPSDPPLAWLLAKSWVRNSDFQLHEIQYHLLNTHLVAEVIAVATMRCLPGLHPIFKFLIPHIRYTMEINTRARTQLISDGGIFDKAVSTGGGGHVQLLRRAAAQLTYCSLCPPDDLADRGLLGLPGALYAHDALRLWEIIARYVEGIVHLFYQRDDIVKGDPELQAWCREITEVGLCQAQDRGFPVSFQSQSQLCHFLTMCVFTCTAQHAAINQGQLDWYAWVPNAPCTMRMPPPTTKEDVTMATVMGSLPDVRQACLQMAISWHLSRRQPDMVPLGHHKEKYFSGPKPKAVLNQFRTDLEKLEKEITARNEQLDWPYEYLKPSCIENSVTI
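Purified human 12hLO (150 nM final) in 25 mM Hepes, 0.01% Triton X-100, pH 7.0 was preincubated 15 min at room temperature with compound. Then 40 uM arachidonic acid was added, 30 min. Hydroperoxide was read by Fe-XO absorbance ratio 573/405 nm.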
DT40 TDP1 no CPT = qHTS for Inhibitors of human tyrosyl-DNA phosphodiesterase 1 (TDP1): qHTS in cells in absence of CPT; Potency, µM (series often up to 46.2 µM), inactives show top-dose activity change, negative = growth inhibition, usual class: inhibitors; hit rate 15% among 420,000; DT40 Tdp1-/- hTDP1 cells, no CPT, ATP luminescence, 48 h; also: potency is read from the fitted curve at half-maximal effect; nearly all actives have a fitted effect of over 55% in size
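Camptothecin absent (DMSO only). Human TDP1-complemented DT40 knockout cells, 400 cells/well, 37 °C for minimum 48 hr; ATP measured via CellTiter-Glo, 30 min dark incubation, luminescence.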
HT1080NT lethal = qHTS for induction of synthetic lethality in tumor cells producing 2HG: qHTS for the HT-1080-NT fibrosarcoma cell line | HT-1080-NT fibrosarcoma viability, CellTiter-Glo ATP luminescence, 48 h | Potency, µM (titrated, usually from 46.1 µM), for inactives: at the highest dose activity, negative = less viability, usual class: cytotoxic | hit rate 1.6% among 360,000;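 also: NT is the 2HG producing partner of a matched IDH1 knockdown line; potency is read from the fitted curve at half-maximal effect; 0% = DMSO-treated cells and -100% = media-only wells without cells; nearly all actives have a fitted effect of over 55% in size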
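HT-1080-NT; 750 cells/well; 5% FBS RPMI; 48 h compound, 37 degrees C; CellTiter-Glo luminescence; curve fitting and curve-class assignment.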
Active calls of the source: *; ? = inconclusive; · = not tested or not shown; ! = a repeat was not active; [ ] = remark or other dose. Only a selection was taken, and hits are over-represented in it overall. Unless noted, calls follow the shape of the dose curve; as a rule, active = well fitted curve in the direction sought with a large enough effect; inconclusive = small, poorly fitted or top-dose-only effect, or another doubt; inactive = no such curve, though single readings can be large; an effect the other way counts as inactive or inconclusive. Unless noted, % is scaled to controls: 0 for no effect and ±100 for the full control effect.

SMILES	HT1080 IDH1KD tx	DT40 TDP1 CPT	IL-1B inflam inh	12-LOX inh	DT40 TDP1 no CPT	HT1080NT lethal
Cc1cnc2c(C)ccc(C)c2c1/C=C/c1ccc(N(C)C)cc1	·	?	·	·	15.8µM*	·
O=C(Nc1ccc(F)cc1)N1CCN(CCc2ccccc2)CC1	2.9%	-4.4%	-13.2	-3.1%	-5.6%	6.3%
O=C(OCc1nc2ccc(Cl)cc2n1CCO)c1ccccc1	10.7%	-5.5%	19.6	-24.5%	-27.1%	0.6%
COc1cccc(NC(=O)CN(C)C(=O)c2cc(-c3ccco3)nc3ccccc23)c1	-4.5%	?	-5.7	?	18.4µM*	-20.1%
CCN=c1scc(-c2ccccc2)n1/N=C/c1ccccn1	?	4.11µM*	-58.1*	·	3.66µM*	?
O=C(O)c1ccc(Nc2nc3ccccc3n3cnnc23)cc1	·	?	·	8.8%	7.31µM*	·
CCC(=O)Nc1ccc(NC(=O)c2ccco2)cc1	-1.9%	-11.6%	-13.5	7.7%[57.4 µM]	-22.3%	-22.4%
Cc1cccc(NC(=O)C2Cn3cccc3C(=O)N2)c1 (stereo not given)	·	·	·	-0.5%	·	·
COc1ccc(-c2cc(C(=O)NCC(c3ccco3)N(C)C)c3ccccc3n2)cc1OC (stereo not given)	9.2%	23.1µM*	-23.3	?	14.6µM*	-5.0%
O=C(Nc1ccc2c(c1)OCCO2)c1cc2cc(Br)ccc2[nH]1	·	·	·	14.1µM*	·	·
Cc1ccc(S(=O)(=O)NC(=O)C2(C)CCN2C(=O)Cc2ccc(C(C)(C)C)cc2)cc1 (stereo not given)	24.7%	-7.2%	0.0	-4.2%	-10.9%	26.9%
COc1cccc(CNC[C@H]2O[C@@H](n3ccc(N)nc3=O)[C@H](O)[C@@H]2O)c1OCc1ccc(F)cc1Cl	-3.8%	-7.1%	0.0	?	-12.1%	4.4%
Nc1ccn(C2OC(COP(=O)(O)O)C(O)C2O)c(=O)n1 (stereo not given)	-16.6%	0.651µM*	27.0	?	1.16µM*	-3.0%
CCN=c1scc(-c2ccc(F)cc2)n1/N=C/c1ccccn1	?	?	-50.8*	207.5%	16.4µM*	-2.5%
COc1ccc(-c2cn(-c3ccc(Br)cc3)c3[n+]2CCS3)cc1	-28.5%	8.2µM*	-75.6*	-12.9%	6.51µM*	-25.4%
Cc1ncccc1C(=O)N1CCC2(CC1)CC(N(Cc1ccccc1)C1CC1)CCO2 (stereo not given)	·	·	·	-0.2%	·	·
C=Cc1cccc(CN2CCC(CNC(=O)C3CCNCC3)C2)c1 (stereo not given)	·	·	·	50.3%	·	·
CC1CCCN(S(=O)(=O)c2cccc([N+](=O)[O-])c2)C1 (stereo not given)	1.0%	-13.4%	-3.8	75.8%	?	-2.3%
Cc1ccc(-c2[nH]ncc2CN2CCN(c3ccc(Cl)cn3)CC2)cc1C	·	·	·	43.5%	·	·
CCOC(=O)[C@]12CCCC=C1N(CCc1ccc(OC)c(OC)c1)C(=O)[C@H](CC(=O)N1CCCCC1)C2	-3.8%	14.6µM*	-25.1	13.1%	11.6µM*	-11.2%
COCCCNC(=O)CN(C)C(=O)c1ccc(C(=O)OC)cc1	·	·	·	6.9%	·	·
Cc1cc(Cl)ccc1OCCCC(=O)Nc1cc(S(=O)(=O)N2CCOCC2)ccc1N1CCOCC1	3.2%	?	-27.0	6.5%	16.4µM*	-7.9%
COc1cc2c(CCNC(C)=O)c[nH]c2cc1O	11.5%	-2.6%	-6.6	39.8µM*!	-4.1%	21.5%
Nc1nnnn1/N=C/c1ccccc1C(F)(F)F	10.1%	11.6µM*	0.0	-16.4%	18.4µM*	12.5%
Cc1cc(C)cc(NC(=O)CCCc2nnc3n(CC(C)C)c(=O)c4sccc4n23)c1	·	?	·	-18.5%	?	·
SMILES	HT1080 IDH1KD tx	DT40 TDP1 CPT	IL-1B inflam inh	12-LOX inh	DT40 TDP1 no CPT	HT1080NT lethal
Cc1cc(C)c2c(n1)sc1c(N3CCN(C)CC3)ncnc12	-0.3%	?	·	0.0%	13µM*	2.7%
CCOc1cc(-c2ccc(OC(=O)c3ccc(OC)cc3)c(OC)c2)cc(=O)c2c(C)oc(C)c12	·	14.6µM*	·	-28.2%	18.4µM*	·
O=C(CSc1nnc(-c2cccs2)n1CC1CCCO1)N1CCCC1 (stereo not given)	11.1%	28.1%	6.7	-1.4%	-14.3%	21.9%
CCOC(=O)Cc1csc(NC(=O)c2cc3c(s2)CCCC3)n1	?	?	-3.5	-23.1%	?	-29.3%
CCCOc1cc(C)c(Cl)cc1S(=O)(=O)N1CCCC1	·	·	·	23.7%	·	·
CC(=O)Nc1c(C)nn(-c2ccccc2)c1N1CCC(C(=O)Nc2ccc(F)cc2Cl)CC1	·	-14.7%	·	-24.4%	-27.8%	·
O=C(Nc1ccc(Cl)c(Cl)c1)OCCNC(=O)c1cccc(Cl)c1	?	6.51µM*	-14.0	?	11.6µM*	?
O=C1C=C(c2ccc(-c3ccccc3)c(F)c2)C[C@@H](c2ccc(F)cc2)C1	7.8%	?	19.7	2.3%	?	8.2%
CCOC(=O)c1cc(-c2ccc(F)cc2)n(CCC(=O)NC2CCN(Cc3ccccc3)CC2)c1C	?	16.4µM*	?	-29.2%	14.6µM*	?
CN1CCN(c2ncc3nc(-c4cc(F)cc(F)c4)c(=O)n(CCc4ccccc4)c3n2)CC1	·	8.4%	·	?	-20.8%	·
Cc1noc(C)c1C(=O)N1CCC2(CC1)CCN(c1cccc(-c3ccccc3)c1)CC2	·	?	·	-21.5%[57.4 µM]	4.61µM*	·
COc1cccc(C2=NN(C(=O)c3ccco3)C(O)(C(F)(F)F)C2)c1 (stereo not given)	?	-2.7%	0.0	18.4%	?	4.1%
O=C(Cn1nc(C(=O)O)c2ccccc2c1=O)NCc1ccco1	-0.9%	25.9µM*	5.8	-21.8%	?	8.5%
O=C(N/N=C/c1ccccc1O)c1ccc2c(c1)OCO2	?	5.17µM*	92.9	3.1%	4.11µM*	?
COC(CN(C(=O)CCl)C(C(=O)NC1CCCC(C)C1C)c1ccc(C)cc1)OC (stereo not given)	-0.9%	5.17µM*	-100.0*	·	20.6µM*	-0.9%
NC(=O)CNC(=O)C1CCN(S(=O)(=O)c2ccc(-n3cnnn3)cc2)CC1	10.7%	-4.2%	8.0	1.8%	4.9%	4.4%
CSCCC(NS(=O)(=O)c1ccc(Cl)cc1)C(=O)OCC(=O)c1c(C)[nH]c2ccccc12 (stereo not given)	-24.8%	?	-85.8*	?	14.6µM*	-13.1%
CCC1Oc2ccccc2N(CC(=O)NCc2cc(OC)ccc2OC)C1=O (stereo not given)	·	?	·	-23.7%	13µM*	·

Assay outcomes: PubChem BioAssay, National Center for Advancing Translational Sciences (NCATS)
